According to PubChem BioAssay AID2284085 (EPA ToxCast):
Activity calls are given as the source filed them. How the source made its calls: active means hit-call score of the fitted dose curve at least 0.9, where 1 is the maximum; inactive means score below 0.9.

target: human Fms (CSFR) (CSF1R) Receptor Tyrosine Kinase, CSF1R (gene 1436) (UniProt P07333); assay: ERF_FR_ENZ_hCSF1R: Eurofins (ERF) Enzymatic Radiometric [Km ATP] KinaseProfiler LeadHunter Assay for human Fms (CSFR) (CSF1R) Receptor Tyrosine Kinase
Sequence (P07333 whole entry, looked up): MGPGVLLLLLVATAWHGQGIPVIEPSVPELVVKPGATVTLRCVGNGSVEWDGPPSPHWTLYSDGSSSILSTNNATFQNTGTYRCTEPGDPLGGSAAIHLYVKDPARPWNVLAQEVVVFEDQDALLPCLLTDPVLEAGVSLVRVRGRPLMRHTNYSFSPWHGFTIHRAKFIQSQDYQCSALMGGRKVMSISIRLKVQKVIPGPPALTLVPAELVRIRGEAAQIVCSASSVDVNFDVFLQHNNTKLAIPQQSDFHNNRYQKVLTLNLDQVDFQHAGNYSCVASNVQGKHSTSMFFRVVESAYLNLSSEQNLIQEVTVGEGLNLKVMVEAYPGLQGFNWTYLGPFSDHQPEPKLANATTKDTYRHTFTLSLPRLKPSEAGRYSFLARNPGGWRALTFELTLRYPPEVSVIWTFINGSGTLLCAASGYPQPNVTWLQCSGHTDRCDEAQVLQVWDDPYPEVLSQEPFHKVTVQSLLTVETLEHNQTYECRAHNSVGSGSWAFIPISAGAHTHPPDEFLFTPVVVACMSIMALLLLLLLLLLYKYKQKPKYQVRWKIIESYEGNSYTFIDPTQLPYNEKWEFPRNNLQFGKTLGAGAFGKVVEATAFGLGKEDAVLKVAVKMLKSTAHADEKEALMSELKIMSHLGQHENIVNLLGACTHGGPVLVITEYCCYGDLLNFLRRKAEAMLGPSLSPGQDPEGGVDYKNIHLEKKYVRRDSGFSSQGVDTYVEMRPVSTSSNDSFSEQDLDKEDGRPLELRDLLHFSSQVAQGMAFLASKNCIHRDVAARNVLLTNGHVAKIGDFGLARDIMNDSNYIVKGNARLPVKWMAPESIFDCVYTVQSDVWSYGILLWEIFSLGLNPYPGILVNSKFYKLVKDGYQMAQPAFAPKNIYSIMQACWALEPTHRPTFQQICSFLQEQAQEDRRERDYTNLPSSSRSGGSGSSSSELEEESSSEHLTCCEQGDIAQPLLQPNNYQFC
Procedure: ERF_FR_ENZ_hCSF1R is a biochemical, single-readout assay that uses extracted gene-proteins in a cell-free assay. Measurements were taken 0.25 hour after chemical dosing in a 96-well plate. See Fms (CSFR) Human RTK Kinase Enzymatic LANCE Assay [Km ATP], Cerep.ERF_FR_ENZ_hCSF1R is an assay component calculated from the ERF_FR_ENZ_hCSF1R assay. It is designed to measure enzyme activity using a type of enzyme reporter as detected by fluorescence intensity with LANCE technology.Data from the assay component ERF_FR_ENZ_hCSF1R was analyzed at the assay endpoint, ERF_FR_ENZ_hCSF1R, in the positive analysis fitting direction relative to DMSO as the negative control and baseline of activity. Using a type of enzyme reporter, loss-of-signal activity can be used to understand changes in enzymatic activity as they relate to gene CSF1R. To generalize the intended target to other relatable targets, this assay endpoint is annotated to the kinase intended target family, where the subfamily is receptor tyrosine kinase.
Fms (h) is incubated with 8 mM MOPS pH 7.0, 0.2 mM EDTA, 250 uM […], 10 mM MgAcetate and [g- 33P]-ATP (specific activity and concentration as required). The reaction is initiated by the addition of the Mg/ATP mix. After incubation for 40 minutes at room temperature, the reaction is stopped by the addition of phosphoric acid to a concentration of 0.5%. […]

Q: For O=C(/C=C/c1ccc(O)cc1)CC(=O)/C=C/c1ccc(O)cc1, which outcome is on record?
A: The outcome was “inactive”.
